# Measured values published in PubChem BioAssay AID651704 (Broad Institute, 2012).
# Values joined by “and” are separate entries in the source; they are usually repeats but may differ in a detail not shown here. Equal values may be shown once. In all, about 350,000 compounds went through this assay and about 1,600 (0.46%) were called active. The full list was thinned out, with actives kept by preference. Values without a mark were called inactive.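 Rule for the calls: active = every replicate reaching a set inhibition limit, whatever the replicate mean (cut at about 25% in these data); inconclusive = mean inhibition reaches that limit but some replicates miss it; inactive = the rest.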
# Molecular target: Protein AF-9 (Homo sapiens) (UniProt P42568)
# Sequence (P42568 whole entry, looked up): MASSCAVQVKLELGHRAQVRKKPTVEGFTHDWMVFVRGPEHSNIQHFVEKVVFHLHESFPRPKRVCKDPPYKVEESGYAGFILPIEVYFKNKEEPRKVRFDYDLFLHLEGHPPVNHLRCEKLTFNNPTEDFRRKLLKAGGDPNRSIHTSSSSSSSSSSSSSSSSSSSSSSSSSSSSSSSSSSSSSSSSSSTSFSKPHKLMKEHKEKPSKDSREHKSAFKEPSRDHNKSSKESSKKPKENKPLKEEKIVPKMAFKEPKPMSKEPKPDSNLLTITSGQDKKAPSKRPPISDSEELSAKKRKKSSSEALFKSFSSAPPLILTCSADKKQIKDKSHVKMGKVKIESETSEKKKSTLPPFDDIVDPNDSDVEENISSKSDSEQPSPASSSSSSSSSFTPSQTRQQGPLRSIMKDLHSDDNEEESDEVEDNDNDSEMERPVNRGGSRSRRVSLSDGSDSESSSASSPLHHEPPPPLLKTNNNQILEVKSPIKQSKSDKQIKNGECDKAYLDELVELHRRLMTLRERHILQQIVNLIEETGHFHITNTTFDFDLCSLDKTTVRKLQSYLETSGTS
# Experiment: inhibitors of AF4 peptide binding to AF9, primary screen, biochemical, AlphaScreen, biotin-AF4 peptide, FLAG-AF9, single point (AID 651704);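 note: 0% = plate neutral control median and 100% = total signal loss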
# Settings: at 10 µM, hits give high values
row,SMILES,inhibition
1,CC(C)C[C@@H](CO)N1CCN(Cc2ccc(O)cc2)CCC1=O,-1.96%
2,C[n+]1ccc(/C=C/c2c[nH]c3ccccc23)cc1,11.9%
3,CO[C@@H]1CN(C)C(=O)c2ccc(NS(C)(=O)=O)cc2OC[C@H](C)NC[C@H]1C,-2.11%
4,Nc1ccc(C(=O)Nc2ccccc2N)cc1,-0.363%
5,CO[C@@H]1CN(C)C(=O)c2ccc(NC(=O)NC(C)C)cc2OC[C@@H](C)N(C)C[C@H]1C,-3.29%
6,CN1CCN(CCNC(=O)Nc2ccc([N+](=O)[O-])cc2)CC1,-2.1%
7,CSC(=S)N/N=C/c1c[nH]c2ccccc12,33.1% (active)
8,C/C(=N\NS(=O)(=O)c1ccc(Cl)cc1)c1ccc(NC(=O)c2ccco2)cc1,26.4% (active)
9,CCS(=O)(=O)N1CCC(N2CCN(c3ccccc3)CC2)CC1,-4.72%
10,COc1cc(CN2CC3(CN(S(=O)(=O)c4cn(C)cn4)C3)c3c(n(C)c4cc(OC)ccc34)[C@H]2CO)cc(OC)c1,12.6%
11,COc1ccc(OCC(=O)Nc2ccc(N3CCC(C)CC3)cc2)cc1,1.34%
12,Cn1cnc(CCNC(=O)C[C@H]2CC[C@H]3[C@@H](COC[C@@H](O)CN3C(=O)Nc3ccc(C(F)(F)F)cc3)O2)c1,4.5%
13,C[C@@H]1CN([C@H](C)CO)C(=O)Cc2cc(N(C)C)ccc2O[C@@H]1CN(C)Cc1ccccc1,3.48%
14,CN(C)CC(=O)N1[C@H](C#N)[C@H](c2ccccc2-c2cccc(C(=O)N(C)C)c2)[C@@H]1CO,-2.16%
15,Cc1cc(=O)n2nc(N3CCCC(C(=O)NCc4cccc(Cl)c4)C3)sc2n1 (stereo not given),2.52%
16,C[C@H](CO)N1C[C@H](C)[C@H](CN(C)CC2CCCCC2)OCCCC[C@H](C)Oc2ccc(NC(=O)c3ccncc3)cc2C1=O,-4.16%
17,CCCNC(=O)N1CCC2(CC1)CN(Cc1ccccc1)[C@H](CO)c1[nH]c3cc(OC)ccc3c12,1.99%
18,O=C([C@@H]1[C@@H](CO)[C@@H]2Cn3c(ccc(-c4ccccc4F)c3=O)[C@H]1N2C(=O)C1CCC1)N1CCCCC1,-3.29%
19,CO[C@@H]1CN(C)C(=O)c2cc(NC(C)=O)ccc2OC[C@H](C)N(Cc2ccccn2)C[C@H]1C,-0.12%
20,CO[C@@H]1CN(C)C(=O)c2ccc(NC(=O)C3CCCC3)cc2OC[C@H](C)NC[C@@H]1C,-0.502%
21,CCCC#Cc1ccc([C@H]2[C@H]3CN(C(=O)c4cccnc4)CC(=O)N3[C@H]2CO)cc1,27.2% (active)
22,COc1ccccc1S(=O)(=O)N(C)C[C@@H]1Oc2cc(C#CCC3CCCC3)ccc2S(=O)(=O)N([C@H](C)CO)C[C@H]1C,2.17%
23,O=C(Nc1nnc(COc2ccccc2)s1)Nc1ccccc1F,36% (active)
24,O=C(C[C@@H]1CC[C@@H]2[C@H](COC[C@@H](O)CN2S(=O)(=O)c2ccccc2)O1)NCC1CCCCC1,33.9% (active)

row,SMILES,inhibition
1,O=C(c1ccccn1)N1CC2(C1)[C@H](c1ccccc1)[C@H](CO)N2C(=O)C1CCCC1,-1.83%
2,Cc1cc(C)nc(N/N=C/c2c(CO)cnc(C)c2O)n1,-5.08%
3,COc1ccccc1C#Cc1ccc([C@@H]2[C@H](CO)N3CCCCN(C(=O)C4CCCC4)C[C@@H]23)cc1,6.51%
4,O=S(=O)(c1ccccc1)N1[C@H](CO)[C@@H]2c3ccccc3NC[C@@H]21,-1.25%
5,C/C=C/c1ccc([C@@H]2[C@H](CO)N(CC3CCCC3)C23CN(C(=O)CC2CC2)C3)cc1,5.28%
6,O=C(c1ccc(F)cc1)n1c(=S)nc2ccccn21,37.5% (active)
7,CCCC#Cc1ccc([C@H]2[C@@H](CO)N3C(=O)CN(C(=O)c4ccncc4)C[C@@H]23)cc1,-4.03%
8,C[C@@H]1CN([C@@H](C)CO)C(=O)c2cc(-c3cccnc3)cnc2O[C@@H]1CN(C)C(=O)C1CC1,-2.51%
9,Cc1cccc(OCC(O)CN2CCN(S(=O)(=O)c3ccc(C)cc3C)CC2)c1 (stereo not given),35.7% (active)
10,O=C(O)C[C@@H]1CC[C@H](NC(=O)CCN2CCCCC2)[C@H](CO)O1,-0.492%
11,CCCC#Cc1ccc([C@H]2[C@@H](CO)N3C(=O)CN(C(=O)c4ccncc4)C[C@H]23)cc1,-2.78%
12,C[C@H]1CN([C@@H](C)CO)C(=O)c2c(c3ccccc3n2C)-c2ccccc2CO[C@@H]1CN(C)Cc1ccc2c(c1)OCCN2C,34.3% (active)
13,COc1ccc(N2CCC(CNC(=S)Nc3c(C)cccc3C)C2)cc1 (stereo not given),18.6%
14,COc1ccc(N2CCN(S(=O)(=O)c3ccc4c(c3)N(C(C)=O)CCO4)CC2)cc1,1.85%
15,Cc1ccc2c(c1)C1CN(C)CCC1N2S(=O)(=O)c1cccc(F)c1 (stereo not given),4.04%
16,COc1ccccc1C(=O)Nc1ccc2c(c1)C(=O)N(C)C[C@@H](OC)[C@@H](C)CN(C)[C@H](C)CO2,-2.27%
17,CN(Cc1c(F)cccc1Cl)C(=O)CNC(=O)c1ccc2c(c1)OCO2,34.1% (active)
18,C[C@@H]1CN([C@@H](C)CO)C(=O)c2c(c3ccccc3n2C)-c2ccccc2CO[C@@H]1CN(C)Cc1cccc(C(=O)O)c1,-2.44%
19,C#CCOCCOCCOCCNc1nc(N2CCN(C(=O)[C@H](CCC(=O)O)n3cc(C(N)CO)nn3)CC2)nc(N2CCN(C(=O)[C@H](Cc3ccc(O)cc3)n3cc(C(N)[C@H](C)CC)nn3)CC2)n1 (stereo not given in full),2.1%
20,O=C(NCCCN1CCOCC1)c1cc(-c2ccc(Cl)cc2)on1,-5.39%
21,O=C(C[C@H]1CC[C@H]2[C@@H](COC[C@H](O)CN2C(=O)c2ccncc2)O1)NCc1cc(F)cc(F)c1,-16%
22,C[C@@H]1CN([C@H](C)CO)C(=O)c2c(c3ccccc3n2C)-c2ccccc2CO[C@@H]1CN(C)Cc1ccc(F)cc1,0.52%
23,COc1cc(/C=C/C(=O)OCC(=O)c2ccccc2)cc(OC)c1OC,4.16%
24,N#Cc1cccc(-c2ccc(C3[C@@H]4CN(C(=O)C5CCC5)C[C@H]3N4)cc2)c1 (stereo not given in full),-2.89% and 1.48%

row,SMILES,inhibition
1,C[C@@H]1CN([C@@H](C)CO)C(=O)CCCn2cc(nn2)CO[C@H]1CN(C)Cc1ccc(C(=O)O)cc1,-0.624%
2,CN(C)CCNC(=O)c1cccc(-c2cnc3c(NC=O)cc(-c4cccc(C(F)(F)F)c4)cn23)c1,37.1% (active)
3,O=C(Nc1ccccc1)N1CC(=O)N2[C@@H](CO)[C@H](c3ccc(C#CC4CCCC4)cc3)[C@@H]2C1,7.61%
4,C[C@@H]1CCCCO[C@H](CN(C)Cc2ccc(C(F)(F)F)cc2)[C@H](C)CN([C@@H](C)CO)C(=O)c2cc(N(C)C)ccc2O1,29.4% (active)
5,COc1ccc(Cn2c(=S)[nH]c3cc(C(=O)NCCCN4CCOCC4)ccc3c2=O)cc1,-9.96%
6,Cc1noc(C)c1NC(=O)N(C)C[C@H]1Oc2ccc(N(C)C)cc2CC(=O)N([C@H](C)CO)C[C@H]1C,-0.871%
7,CCC(=O)N1CC2(C1)CN(Cc1cc(F)ccc1F)[C@@H](CO)c1[nH]c3cc(OC)ccc3c12,-4.95%
8,CCC(=O)N1C[C@@H](C)[C@H](OC)CN(C)C(=O)c2cc(NC(=O)NC3CCCC3)ccc2OC[C@H]1C,-2.77%
9,COc1ccc2c3c(n(C)c2c1)[C@@H](CO)N(C(=O)Nc1cccc(F)c1)CC31CCN(Cc2nccs2)CC1,28.6% (active)
10,O=C(Cc1cccnc1)N1CC(=O)N2[C@@H](CO)[C@@H](c3ccc(C#CC4CCCC4)cc3)[C@@H]2C1,0.34%
11,Oc1c(CN2CCN(c3ccc(F)cc3)CC2)cc(Cl)c2cccnc12,41.3% (active)
12,COc1ccc(S(=O)(=O)Nc2ccc3c(c2)CC(=O)N([C@@H](C)CO)C[C@@H](C)[C@@H](CN(C)Cc2ccc(C(=O)Nc4ccccc4N)cc2)O3)cc1,-0.302%
13,Cc1ccc(N2CC(C(=O)NCCS(=O)(=O)N3CCN(c4ccccc4)CC3)CC2=O)cc1 (stereo not given),0.43%
14,Nc1ccccc1C(=O)NC1CCCCNC1=O (stereo not given),-2.44%
15,COc1ccc2c3c(n(C)c2c1)[C@@H](CO)N(Cc1ccccc1)CC31CN(C(=O)C2CC2)C1,2.25%
16,CC(C)C[C@@H](COCc1ccc(Cl)cc1)N1CCN(C(=O)c2ccc(Cl)cc2Cl)CCC1=O,1.49%
17,O=[N+]([O-])c1ccccc1Nc1ccc(O)cc1,28.1% (active)
18,O=C(NCCc1ccc(C(F)(F)F)cc1)c1ccc2c(c1)OCO2,-0.679%
19,CCC(=O)N1C[C@H](C)[C@H](OC)CN(C)C(=O)c2cc(NC(=O)Nc3cccc(F)c3)ccc2OC[C@@H]1C,2.75%
20,CC(=O)Nc1cc(-c2ccc(N3CCN(C)CC3)cc2)cn2c(-c3cccc(C(=O)N(C)C)c3)cnc12,9.58%
21,Cc1noc(C)c1NC(=O)Nc1ccc2c(c1)CC(=O)N([C@H](C)CO)C[C@@H](C)[C@@H](CN(C)S(=O)(=O)c1ccc(Cl)cc1)O2,-0.675%
22,COc1ccccc1N(CC(=O)Nc1ccccc1C(=O)N1CCCC1)S(C)(=O)=O,50.9% (active)
